Assay results: the supplement of paper PMC10849652
About 7,900 targets were measured; listed, in parts, are those with a hit and a random draw of the rest. About 0.6% of all pairs of compound and target were hits.

Tests used:
Assay in all cases: log2 fold change, soluble protein after heating vs DMSO (PISA); higher = thermal stabilisation; K562 cells, 10 uM, 30 min; active = over 0.2 and 3.5 SD of the protein, either way, in both replicates (recomputed)
[1] = compound: C#Cc1cccc(Nc2ncnc3cc(OCCOC)c(OCCOC)cc23)c1 [erlotinib]
How it was run: (§1)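 K562 cells (2×10^6 cells/mL) were treated with 10 μM compound for 30 min, and aliquots were heated for 3 min over 48°C-58°C. Pooled aliquots were extracted in PBS with 0.5% NP-40 at 4°C, and the supernatant after 21,000xg for 90 min was measured by TMTpro 16plex LC-MS/MS with channel sums equalised. Reported thermal stability, relative to control samples and from duplicates, is a log2 fold change.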

[2] = compound: C/C(=N\NC(=O)C1=CC(=CC=C1)S(=O)(=O)N2CCOCC2)/C3=C(C=CC(=C3)Cl)O
How it was run: as §1

[3] = compound: C1=CC(=C(C=C1Cl)C2=NC3=NC=CN=C3C(=N2)NC4=CC=NC=C4)F
How it was run: as §1

[4] = compound: C1=CC(=CC=C1C2=NC3=C(N2)C=C(C=C3)C(=O)N)OC4=CC=C(C=C4)Cl
How it was run: as §1

[5] = compound: C1=CC2=C(C=CC(=C2)/C=C\3/C(=O)NC(=NCC4=CC=CS4)S3)N=C1
How it was run: as §1

[6] = compound: C1=CC2=NC=CN=C2C=C1/C=C/3\C(=O)NC(=O)S3
How it was run: as §1

[7] = compound: C1=CC=C(C=C1)C2=NC(=C(N2)C3=CC=NC=C3)C4=CC(=C(C=C4)Cl)O
How it was run: as §1

[8] = compound: C1=CC=C2C(=C1)C3=NNC4=CC=CC(=C43)C2=O
How it was run: as §1

[9] = compound: C1CCN(C1)C(=O)NC2=CC=CC(=C2)NC3=NC=C(C(=N3)NCCC4=CN=CN4)Br
How it was run: as §1

[10] = compound: C1CN(CCC1(CC2=CC=C(C=C2)Cl)N)C3=NC=NC4=C3C=CN4
How it was run: as §1

Measured: log2 fold change

DHRS7B (UniProt Q6IAN0)
inactive: [1] -0.039 | [2] 0.07 | [3] 0.011 | [4] 0.009 | [5] 0.027 | [6] 0.012 | [7] 0.144 | [8] 0.034 | [9] -0.037 | [10] 0.058

DYRK1A isoform 2 (UniProt Q13627)
inactive: [1] 0.034 | [2] 0.039 | [3] -0.058 | [4] 0.019 | [5] -0.095 | [6] -0.173 | [7] -0.027 | [8] -0.064 | [9] -0.093 | [10] -0.067

DHCR24 (UniProt Q15392)
inactive: [1] 0.393 | [2] 0.068 | [3] -0.151 | [4] 0.092 | [5] 0.081 | [6] -0.024 | [7] 0.03 | [8] -0.009 | [9] -0.066 | [10] -0.074

DTWD1 (UniProt Q8N5C7)
Sequence of UniProt Q8N5C7 (Q8N5C7 whole entry, looked up): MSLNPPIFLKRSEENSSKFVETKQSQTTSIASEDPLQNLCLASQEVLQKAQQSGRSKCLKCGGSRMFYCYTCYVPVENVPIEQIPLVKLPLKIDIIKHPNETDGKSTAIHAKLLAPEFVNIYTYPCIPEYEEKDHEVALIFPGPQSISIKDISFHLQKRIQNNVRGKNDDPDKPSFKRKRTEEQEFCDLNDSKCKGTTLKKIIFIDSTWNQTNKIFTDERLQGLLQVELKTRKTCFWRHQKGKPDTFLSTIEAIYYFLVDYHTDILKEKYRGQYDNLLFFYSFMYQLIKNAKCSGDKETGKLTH
inactive: [1] 0.072 | [2] 0.007 | [3] 0.002 | [4] -0.122 | [5] 0.018 | [6] 0.017 | [7] -0.039 | [8] 0.023 | [9] 0.016 | [10] 0.044

CYFIP1 (UniProt Q7L576)
Sequence of UniProt Q7L576 (Q7L576 whole entry, looked up): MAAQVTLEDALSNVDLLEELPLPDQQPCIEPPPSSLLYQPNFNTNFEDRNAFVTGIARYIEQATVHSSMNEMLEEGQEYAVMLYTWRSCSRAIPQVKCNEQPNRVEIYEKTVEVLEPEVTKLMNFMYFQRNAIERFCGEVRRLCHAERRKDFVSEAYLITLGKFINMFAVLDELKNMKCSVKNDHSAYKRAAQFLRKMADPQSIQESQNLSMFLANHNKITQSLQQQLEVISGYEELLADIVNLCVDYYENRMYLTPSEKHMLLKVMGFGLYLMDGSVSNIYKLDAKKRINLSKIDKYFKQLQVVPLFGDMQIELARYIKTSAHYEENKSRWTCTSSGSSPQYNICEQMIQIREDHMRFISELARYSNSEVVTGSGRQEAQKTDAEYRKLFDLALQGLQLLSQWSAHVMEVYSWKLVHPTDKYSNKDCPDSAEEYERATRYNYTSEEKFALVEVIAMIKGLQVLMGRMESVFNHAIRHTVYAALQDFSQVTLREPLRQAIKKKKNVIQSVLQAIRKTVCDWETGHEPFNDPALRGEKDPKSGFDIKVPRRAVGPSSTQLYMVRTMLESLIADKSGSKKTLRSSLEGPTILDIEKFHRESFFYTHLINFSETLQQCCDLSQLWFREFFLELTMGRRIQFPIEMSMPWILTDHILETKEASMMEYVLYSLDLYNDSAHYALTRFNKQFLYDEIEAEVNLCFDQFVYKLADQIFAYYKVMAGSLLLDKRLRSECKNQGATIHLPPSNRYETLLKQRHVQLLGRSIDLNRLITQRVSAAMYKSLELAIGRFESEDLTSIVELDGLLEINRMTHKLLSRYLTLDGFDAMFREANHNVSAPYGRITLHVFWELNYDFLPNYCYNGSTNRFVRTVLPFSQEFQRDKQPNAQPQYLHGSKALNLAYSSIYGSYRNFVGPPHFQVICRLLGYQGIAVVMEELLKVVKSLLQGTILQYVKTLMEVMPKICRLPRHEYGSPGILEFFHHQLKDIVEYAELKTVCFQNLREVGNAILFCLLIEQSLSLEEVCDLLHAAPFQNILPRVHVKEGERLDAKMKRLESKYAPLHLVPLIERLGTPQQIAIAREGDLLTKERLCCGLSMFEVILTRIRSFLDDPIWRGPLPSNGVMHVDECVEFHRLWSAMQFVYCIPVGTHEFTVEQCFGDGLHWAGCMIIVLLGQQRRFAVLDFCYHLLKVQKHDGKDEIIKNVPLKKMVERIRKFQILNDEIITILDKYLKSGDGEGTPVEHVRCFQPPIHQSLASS
inactive: [1] -0.016 | [2] 0.066 | [3] 0.07 | [4] 0.018 | [5] 0.002 | [6] 0.026 | [7] 0.003 | [8] -0.016 | [9] 0.005 | [10] 0.059

FAAP100 (UniProt Q0VG06)
Sequence of UniProt Q0VG06 (Q0VG06 whole entry, looked up): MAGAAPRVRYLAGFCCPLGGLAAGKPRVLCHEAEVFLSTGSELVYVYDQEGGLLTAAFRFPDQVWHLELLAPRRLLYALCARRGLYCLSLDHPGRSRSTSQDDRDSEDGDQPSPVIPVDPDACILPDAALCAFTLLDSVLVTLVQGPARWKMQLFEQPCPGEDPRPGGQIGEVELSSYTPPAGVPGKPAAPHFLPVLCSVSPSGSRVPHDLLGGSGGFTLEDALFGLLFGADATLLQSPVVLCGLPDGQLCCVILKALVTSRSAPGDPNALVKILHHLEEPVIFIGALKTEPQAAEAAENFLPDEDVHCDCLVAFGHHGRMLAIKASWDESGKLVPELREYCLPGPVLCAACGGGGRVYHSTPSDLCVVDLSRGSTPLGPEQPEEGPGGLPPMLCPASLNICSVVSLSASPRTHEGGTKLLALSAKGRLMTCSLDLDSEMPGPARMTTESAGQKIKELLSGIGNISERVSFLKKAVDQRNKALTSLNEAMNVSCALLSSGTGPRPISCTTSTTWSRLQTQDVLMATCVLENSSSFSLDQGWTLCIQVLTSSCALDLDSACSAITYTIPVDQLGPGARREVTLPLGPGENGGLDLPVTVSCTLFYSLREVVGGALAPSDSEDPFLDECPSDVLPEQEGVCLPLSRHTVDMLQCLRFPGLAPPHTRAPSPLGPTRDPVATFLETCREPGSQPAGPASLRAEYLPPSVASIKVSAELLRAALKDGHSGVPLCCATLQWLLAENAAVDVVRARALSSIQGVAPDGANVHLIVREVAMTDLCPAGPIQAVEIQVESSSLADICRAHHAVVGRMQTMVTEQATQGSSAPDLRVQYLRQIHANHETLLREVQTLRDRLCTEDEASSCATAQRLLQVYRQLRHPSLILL
inactive: [1] 0.003 | [2] 0.019 | [3] 0.246 | [4] 0.037 | [5] 0.052 | [6] 0.17 | [7] -0.024 | [8] 0.023 | [9] -0.122 | [10] 0.004

DTWD2 (UniProt Q8NBA8)
inactive: [1] 0.017 | [2] 0.018 | [3] 0.014 | [4] -0.095 | [5] -0.124 | [6] 0.072 | [7] 0.065 | [8] 0.033 | [9] 0.066 | [10] -0.02

EHD2 (UniProt Q9NZN4)
inactive: [1] -0.044 | [2] 0.025 | [3] 0.013 | [4] -0.077 | [5] 0.007 | [6] -0.01 | [7] -0.003 | [8] 0.01 | [9] -0.008 | [10] 0.041

EXOC1 (UniProt Q9NV70)
inactive: [1] 0.057 | [2] 0.163 | [3] -0.104 | [4] -0.05 | [5] 0.17 | [6] 0.013 | [7] 0.051 | [8] 0.054 | [9] -0.044 | [10] -0.073

CTSA (UniProt P10619)
inactive: [1] -0.058 | [2] -0.065 | [3] 0.001 | [4] -0.004 | [5] -0.053 | [6] 0.018 | [7] 0.04 | [8] 0.003 | [9] 0.021 | [10] 0.051

DOHH (UniProt Q9BU89)
inactive: [1] -0.001 | [2] -0.102 | [3] -0.046 | [4] 0 | [5] 0.083 | [6] -0.183 | [7] 0.064 | [8] 0.038 | [9] -0.051 | [10] 0.026

DNAAF2 (UniProt Q9NVR5)
inactive: [1] 0.046 | [2] 0.021 | [3] 0.108 | [4] -0.003 | [5] 0.01 | [6] 0.016 | [7] -0.018 | [8] -0.025 | [9] 0.021 | [10] -0.025

EDEM2 (UniProt Q9BV94)
inactive: [1] -0.025 | [2] 0.023 | [3] -0.009 | [4] 0.09 | [5] 0.132 | [6] -0.318 | [7] 0.012 | [8] 0.081 | [9] -0.018 | [10] 0.05

ERLIN1 (UniProt O75477)
inactive: [1] -0.081 | [2] 0.013 | [3] -0.097 | [4] -0.001 | [5] -0.015 | [6] -0.011 | [7] -0.006 | [8] -0.047 | [9] 0.008 | [10] -0.124

FAM83D (UniProt Q9H4H8)
inactive: [1] 0.035 | [2] 0.027 | [3] -0.124 | [4] -0.015 | [5] -0.016 | [6] 0.02 | [7] 0.086 | [8] 0.059 | [9] -0.071 | [10] -0.062

CTSV (UniProt O60911)
inactive: [1] 0.043 | [2] -0.105 | [3] 0.023 | [4] -0.054 | [5] 0.035 | [6] -0.004 | [7] 0.024 | [8] 0.023 | [9] 0.04 | [10] 0.022

DTYMK (UniProt P23919)
inactive: [1] -0.007 | [2] 0.025 | [3] 0.013 | [4] 0.04 | [5] -0.027 | [6] 0.044 | [7] -0.017 | [8] 0.095 | [9] 0.015 | [10] 0.016

ERLIN2 (UniProt O94905)
inactive: [1] -0.073 | [2] -0.075 | [3] -0.054 | [4] -0.014 | [5] -0.012 | [6] 0.027 | [7] 0.021 | [8] -0.054 | [9] -0.002 | [10] -0.097

DYNC1I2 isoform 2 (UniProt Q13409)
Sequence of UniProt Q13409 (Q13409 whole entry, looked up): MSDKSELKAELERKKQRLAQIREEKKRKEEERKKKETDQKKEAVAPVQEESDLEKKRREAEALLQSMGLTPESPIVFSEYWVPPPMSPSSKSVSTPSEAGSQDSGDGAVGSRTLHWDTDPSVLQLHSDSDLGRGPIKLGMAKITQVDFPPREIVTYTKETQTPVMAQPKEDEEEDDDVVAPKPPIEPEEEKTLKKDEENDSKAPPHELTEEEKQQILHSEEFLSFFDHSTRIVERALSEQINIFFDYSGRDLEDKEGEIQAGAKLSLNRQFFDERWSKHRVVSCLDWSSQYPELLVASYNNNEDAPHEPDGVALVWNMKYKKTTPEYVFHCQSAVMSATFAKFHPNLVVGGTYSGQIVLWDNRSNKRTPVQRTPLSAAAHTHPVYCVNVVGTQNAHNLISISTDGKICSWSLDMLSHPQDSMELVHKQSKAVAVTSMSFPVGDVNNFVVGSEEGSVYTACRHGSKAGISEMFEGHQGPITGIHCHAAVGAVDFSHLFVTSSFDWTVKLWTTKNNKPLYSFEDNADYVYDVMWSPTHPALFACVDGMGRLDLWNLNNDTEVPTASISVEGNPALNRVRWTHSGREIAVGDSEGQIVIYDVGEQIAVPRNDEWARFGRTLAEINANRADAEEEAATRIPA
inactive: [1] 0.018 | [2] 0.155 | [3] 0.057 | [4] -0.056 | [5] -0.202 | [6] -0.013 | [7] 0.17 | [8] 0.057 | [9] -0.062 | [10] 0.029

EIF2S3 (UniProt P41091)
inactive: [1] -0.028 | [2] -0.041 | [3] -0.18 | [4] -0.004 | [5] -0.023 | [6] -0.006 | [7] -0.037 | [8] 0.015 | [9] -0.023 | [10] -0.06

DTNBP1 (UniProt Q96EV8)
inactive: [1] 0.016 | [2] 0.028 | [3] 0.038 | [4] 0.03 | [5] 0.028 | [6] -0.038 | [7] -0.043 | [8] -0.043 | [9] -0.009 | [10] 0.002

DYNC1I2 isoform 5 (UniProt Q13409)
inactive: [1] -0.009 | [2] -0.016 | [3] -0.033 | [4] 0.003 | [5] 0.025 | [6] -0.006 | [7] 0.057 | [8] 0.016 | [9] 0.007 | [10] 0.018

ELOVL1 (UniProt Q9BW60)
inactive: [1] -0.022 | [2] 0.019 | [3] -0.01 | [4] -0.059 | [5] 0.036 | [6] 0.011 | [7] 0.069 | [8] -0.11 | [9] -0.124 | [10] 0.014

EEF1A1 (UniProt P68104)
Sequence of UniProt P68104 (P68104 whole entry, looked up): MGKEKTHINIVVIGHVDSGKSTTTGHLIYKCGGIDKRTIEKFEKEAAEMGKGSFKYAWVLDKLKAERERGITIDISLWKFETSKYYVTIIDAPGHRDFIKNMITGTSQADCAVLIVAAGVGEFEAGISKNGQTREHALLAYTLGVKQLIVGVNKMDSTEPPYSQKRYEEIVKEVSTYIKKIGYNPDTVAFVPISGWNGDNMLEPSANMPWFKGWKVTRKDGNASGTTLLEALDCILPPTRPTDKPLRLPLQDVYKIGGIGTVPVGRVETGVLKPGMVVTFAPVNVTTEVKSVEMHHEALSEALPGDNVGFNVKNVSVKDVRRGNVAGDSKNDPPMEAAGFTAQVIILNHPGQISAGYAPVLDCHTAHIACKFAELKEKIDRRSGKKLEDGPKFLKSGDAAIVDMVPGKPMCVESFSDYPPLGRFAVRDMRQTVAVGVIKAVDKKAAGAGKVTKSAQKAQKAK
inactive: [1] -0.083 | [2] 0.119 | [3] 0.051 | [4] 0.062 | [5] -0.062 | [6] -0.343 | [7] 0.195 | [8] 0.135 | [9] -0.055 | [10] 0.122

EDC4 (UniProt Q6P2E9)
Sequence of UniProt Q6P2E9 (Q6P2E9 whole entry, looked up): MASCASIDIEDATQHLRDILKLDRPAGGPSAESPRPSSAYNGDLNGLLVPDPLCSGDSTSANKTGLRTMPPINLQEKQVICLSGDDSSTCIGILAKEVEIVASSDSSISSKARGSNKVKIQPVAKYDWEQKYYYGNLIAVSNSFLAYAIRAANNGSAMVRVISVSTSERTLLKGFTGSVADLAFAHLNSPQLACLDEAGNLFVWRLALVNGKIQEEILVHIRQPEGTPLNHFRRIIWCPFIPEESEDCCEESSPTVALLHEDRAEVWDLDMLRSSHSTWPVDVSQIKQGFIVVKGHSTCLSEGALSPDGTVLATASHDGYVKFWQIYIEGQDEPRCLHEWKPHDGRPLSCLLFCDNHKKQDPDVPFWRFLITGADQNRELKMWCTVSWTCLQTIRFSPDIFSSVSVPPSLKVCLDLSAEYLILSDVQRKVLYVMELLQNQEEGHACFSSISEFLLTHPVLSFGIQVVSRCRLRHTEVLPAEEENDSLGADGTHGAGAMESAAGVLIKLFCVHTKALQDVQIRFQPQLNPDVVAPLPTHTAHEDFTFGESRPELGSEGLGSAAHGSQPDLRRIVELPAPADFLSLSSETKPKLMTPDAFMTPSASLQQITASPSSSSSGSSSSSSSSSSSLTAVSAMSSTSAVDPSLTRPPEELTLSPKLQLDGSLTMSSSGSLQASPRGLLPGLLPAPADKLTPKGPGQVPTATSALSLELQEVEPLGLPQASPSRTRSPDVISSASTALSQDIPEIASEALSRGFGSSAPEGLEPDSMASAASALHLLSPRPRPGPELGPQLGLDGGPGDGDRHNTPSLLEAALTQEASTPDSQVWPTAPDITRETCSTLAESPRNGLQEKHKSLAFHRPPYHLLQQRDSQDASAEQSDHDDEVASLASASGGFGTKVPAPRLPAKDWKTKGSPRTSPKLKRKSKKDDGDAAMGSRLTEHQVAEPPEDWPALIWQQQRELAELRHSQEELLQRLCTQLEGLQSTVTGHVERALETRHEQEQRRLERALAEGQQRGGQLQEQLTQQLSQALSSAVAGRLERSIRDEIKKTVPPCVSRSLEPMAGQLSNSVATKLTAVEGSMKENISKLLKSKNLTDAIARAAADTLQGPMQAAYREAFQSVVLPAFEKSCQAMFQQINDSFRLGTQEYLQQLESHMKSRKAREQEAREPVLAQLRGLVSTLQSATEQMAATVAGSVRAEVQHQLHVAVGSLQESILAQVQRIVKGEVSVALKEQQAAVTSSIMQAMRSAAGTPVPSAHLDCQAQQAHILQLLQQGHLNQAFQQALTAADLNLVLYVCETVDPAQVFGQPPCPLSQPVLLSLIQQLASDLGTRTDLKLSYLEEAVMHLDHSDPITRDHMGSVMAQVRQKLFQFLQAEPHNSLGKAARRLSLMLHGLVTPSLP
inactive: [1] -0.045 | [2] 0.1 | [3] -0.058 | [4] 0.017 | [5] -0.177 | [6] -0.069 | [7] -0.035 | [8] -0.151 | [9] -0.023 | [10] -0.041

CTNNB1 (UniProt P35222)
inactive: [1] -0.035 | [2] 0.062 | [3] -0.033 | [4] 0.025 | [5] 0.092 | [6] 0.108 | [7] 0.036 | [8] -0.01 | [9] -0.002 | [10] -0.032

DBT (UniProt P11182)
inactive: [1] -0.041 | [2] -0.019 | [3] -0.021 | [4] 0.049 | [5] -0.03 | [6] 0.038 | [7] 0.099 | [8] -0.01 | [9] -0.006 | [10] -0.065

CUTA isoform 2 (UniProt O60888)
inactive: [1] -0.01 | [2] -0.066 | [3] 0 | [4] 0.033 | [5] 0 | [6] 0.003 | [7] 0.091 | [8] -0.054 | [9] -0.1 | [10] -0.105

CYBA (UniProt P13498)
inactive: [1] -0.075 | [2] 0.096 | [3] -0.005 | [4] 0.025 | [5] 0.042 | [6] 0.032 | [7] 0.03 | [8] -0.072 | [9] -0.012 | [10] -0.005

EXOC5 (UniProt O00471)
inactive: [1] 0.054 | [2] 0.092 | [3] -0.002 | [4] -0.044 | [5] 0.01 | [6] 0 | [7] -0.006 | [8] 0.015 | [9] 0.004 | [10] -0.015
